Experimental data from PubChem BioAssay (NCI).
This is part of a sample that, as a whole, favours compounds with a hit. Of some 79,000 tested, about 15% had one in any assay. Rule as the data show it: active = growth inhibition above about 70%; inactive = the rest.

Columns and labels:
[1] = NCI Yeast Anticancer Drug Screen. Data for the rad50 strain (AID 155);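 also: 0% = growth of vehicle-only cultures of the same strain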; details: S. cerevisiae rad50 strain growth inhibition; at 50.0 µM; stronger effect = higher value
In short: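 Cells are treated with compound, grown, and their growth is then scored against vehicle-only cultures of the same repair-deficient yeast strain.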

[2] = NCI Yeast Anticancer Drug Screen. Data for the mec2-1 strain (AID 157); details: S. cerevisiae mec2-1 strain, at 50.0 µM, stronger effect = higher value
In short: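 mec2-1 yeast strain, carrying an alteration in DNA damage repair or cell cycle control, was exposed to compounds; growth inhibition was measured relative to vehicle-treated controls.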

[3] = NCI Yeast Anticancer Drug Screen. Data for the sgs1 mgt1 strain (AID 161);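 also: 0% = growth of cultures given vehicle only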; details: S. cerevisiae sgs1 mgt1 strain, at 50.0 µM, stronger effect = higher value
In short: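 Compounds are added to genetically altered yeast, and growth is compared with cultures given vehicle alone to give percent inhibition.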

[4] = NCI Yeast Anticancer Drug Screen. Data for the cln2 rad14 strain (AID 165);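 also: 0% = growth equal to vehicle treated cultures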; details: S. cerevisiae cln2 rad14 strain, at 50.0 µM, stronger effect = higher value
In short: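 Yeast carrying cln2 and rad14 alterations (cell cycle control and DNA damage repair) were exposed to compounds. Growth inhibition was measured against vehicle-treated controls.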

[5] = NCI Yeast Anticancer Drug Screen. Data for the bub3 strain (AID 167); details: S. cerevisiae bub3 mutant strain, at 50.0 µM, stronger effect = higher value
In short: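 Part of a panel of yeast mutants defective in DNA damage repair or cell cycle regulation. Each strain is grown with compound, and inhibition is calculated relative to solvent-treated cultures.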

[6] = NCI Yeast Anticancer Drug Screen. Data for the mlh1 rad18 strain (AID 175); details: S. cerevisiae mlh1 rad18 strain growth inhibition; at 50.0 µM; stronger effect = higher value
In short: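 Growth inhibition of the yeast strain was measured after compound exposure and expressed relative to vehicle-treated controls. The strain carries defined defects in DNA damage repair.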

Measured: growth inhibition

c1ccc2c3nnc(c2c1)SCCCSc1nnc(c2ccccc12)SCCCS3
inactive: [1] -9.3% | [2] -13.3% | [3] -2.5% | [4] 1.6% | [5] 1.8% | [6] -0.95%

CN(C)C(=O)C1CCC(=O)N1 (centres undefined)
inactive: [1] 3.1% | [2] 10.6% | [3] 6.6% | [4] -4.95% | [5] 10.6% | [6] -0.3%

CN(CCNC(=O)NC1CCCCC1)c1ccccc1
inactive: [1] 3.45% | [2] 0.75% | [3] 15.9% | [4] 2.85% | [5] 8.45% | [6] 35.4%

Cc1nnnn1[C@H]1C(C#N)CC2[C@@H]3CCC4=Cc5nnnn5CC[C@]4(C)C3CC[C@@]21C (some centres undefined)
inactive: [1] 23.3% | [2] 27.4% | [3] 23% | [4] 16.6% | [5] 13.2% | [6] 25.2%

CCN1c2ccccc2CC(C#N)(CCN(C)C)c2ccccc21 (centres undefined)
inactive: [1] 1.5% | [2] 5.45% | [3] 2.65% | [4] -10.8% | [5] 6.95% | [6] -0.35%

CCCCON1C[C@@H](O)C(O)[C@@H](O)C1 (some centres undefined)
inactive: [1] -25.9% | [2] 8.9% | [3] -37.9% | [4] -13.2% | [5] 13.6% | [6] -4.35%

COc1ccc2c(c1)CCC1=C2CC2C(=O)C1(C)CCC2(C)OC(C)=O (centres undefined)
inactive: [1] -4.35% | [2] -11.1% | [3] -1.3% | [4] -40.5% | [5] 10.1% | [6] -14.2%

Nc1ccc(C(=O)c2ccccc2)cc1
inactive: [1] 33.2% | [2] 13.9% | [3] 25.4% | [4] -8.55% | [5] -1.55% | [6] 4.9%

O=C(O)/C(=C\c1ccccc1[N+](=O)[O-])c1ccccc1
inactive: [1] 35.3% | [2] -3.05% | [3] 7.45% | [4] -30.9% | [5] -1.45% | [6] 47.4%

COc1ccc2c(c1)CC1(CC2)CCN(CCCN(C)C)CC1
inactive: [1] -32.3% | [2] -7.85% | [3] -22.2% | [4] 10.6% | [5] -9.7% | [6] -42.3%

Cc1ccc(-n2c(=O)nc([O-])[n+]3ccccc23)cc1
inactive: [1] -2.85% | [2] -6.85% | [3] -7.95% | [4] -24.8% | [5] -3.75% | [6] 6.65%

Cc1nc(N)nc(C)c1N=Nc1cccc(Cl)c1
inactive: [1] 2.05% | [2] 11.6% | [3] 9.35% | [4] -32.8% | [5] 21.6% | [6] 3.85%

CCC(CC)C(=O)OCCOCCOC
inactive: [1] 30.2% | [2] 11.8% | [3] 14.9% | [4] 7.9% | [5] 23.6% | [6] 36.9%

CCSc1nc(COC(=O)NC)c(COC(=O)NC)n1C
inactive: [1] 4.9% | [2] -4.25% | [3] 8.25% | [4] -4.15% | [5] 10.7% | [6] 3.65%

O=C1C2(CCCC13N=NCC3c1ccccc1)N=NCC2c1ccccc1 (centres undefined)
inactive: [1] 28.9% | [2] -19.1% | [3] -0.95% | [4] -4.9% | [5] 0.85% | [6] 38.5%

COc1cccc(/C=C(\NC(C)=O)c2nc3ccc(Cl)cc3[nH]2)c1
inactive: [1] 1.8% | [2] -1.35% | [3] 8.75% | [4] 2.15% | [5] -3.85% | [6] 8.1%

C=Nc1ccc([N+](=O)[O-])c(N=C)c1
inactive: [1] -2.85% | [2] -0.25% | [3] -9.7% | [4] -18% | [5] 2.7% | [6] 5.15%

CCCCCCCCCCCCCCCCS(=O)(=O)N/N=C(/c1ccc(Cl)cc1)N1CCCCC1
inactive: [1] -18.2% | [2] -32.1% | [3] 3.25% | [4] 21.2% | [5] -10.2% | [6] -4.85%

Cc1cc([NH-])c([NH-])cc1C.[Cl][Pt+2][Cl]
inactive: [1] -2.85% | [2] -6.4% | [3] -0.15% | [4] -0.3% | [5] -6.4% | [6] -25.9%

COC(=O)N1c2ccccc2C23CCN4CCCC5(CCC12C(C(=O)O)C5)C43 (centres undefined)
inactive: [1] -2.6% | [2] 8.2% | [3] 0.15% | [4] -9.45% | [5] 3.9% | [6] 9.7%

O=C1c2cc(Cl)ccc2-c2ccc(N=Cc3ccccc3Cl)cc21
inactive: [1] 1.65% | [2] -1.55% | [3] -7.8% | [4] -89.5% | [5] 34.1% | [6] -1.35%

CC(C)OC(=O)CCCCCc1ccccc1
inactive: [1] 6% | [2] -2.7% | [3] -29.1% | [4] 7.85% | [5] 2.1% | [6] -8.4%

Cn1cnc2c([nH]c(=O)n2C2OC(CO)C(O)C2O)c1=N (centres undefined)
inactive: [1] 13.5% | [2] 1.05% | [3] 2% | [4] -35.4% | [5] 3.55% | [6] 9.55%

CCC(C(=O)O)c1ccc(-c2ccccc2)cc1 (centres undefined)
inactive: [1] 24.6% | [2] 24.1% | [3] 19.1% | [4] 23.1% | [5] 24.4% | [6] 9.5%

COc1ccn(C2OCCC(OC(C)=O)C2O)c(=O)n1 (centres undefined)
inactive: [1] -19.8% | [2] -24.1% | [3] 6.25% | [4] -22.9% | [5] 0.4% | [6] 11.7%

NCCOCC(N)C(=O)O (centres undefined)
inactive: [1] -9.3% | [2] -14.4% | [3] -52.4% | [4] -27.1% | [5] -51% | [6] 8.4%

O=C(Nc1c(Cl)cccc1Cl)Oc1cccnc1
inactive: [1] 0% | [2] -19.8% | [3] -9.1% | [4] 2.55% | [5] -23.1% | [6] -1.05%

S=c1[nH]c2ccccc2nc1NCc1ccccc1
inactive: [1] -1.55% | [2] 2.75% | [3] 2.15% | [4] -19.8% | [5] 10.1% | [6] 2.3%

CCCCNC(=S)SSSSC(=S)NCCCC
inactive: [1] -8.45% | [2] -14% | [3] -6.05% | [4] -53.5% | [5] 8.7% | [6] -7.55%

NC(=O)NC1CCCCCCC1
inactive: [1] 5.95% | [2] -14.9% | [3] 1.05% | [4] -7.45% | [5] 4.75% | [6] 0.3%

c1ccc2c3c([nH]c2c1)C1(CCCCC1)c1c([nH]c2ccccc12)C31CCCCC1
inactive: [1] -19.6% | [2] 2.2% | [3] -8.9% | [4] 9.9% | [5] -20.4% | [6] -10.9%

CSc1ccc2c(=O)c(C(=O)O)c[nH]c2c1
inactive: [1] -0.05% | [2] 15.7% | [3] 5.25% | [4] 1.75% | [5] 10.3% | [6] 5.85%

C1=NN=C2C=C3CCc4ccccc4C3CC12 (centres undefined)
inactive: [1] 7.45% | [2] 7.25% | [3] -1.2% | [4] -16.9% | [5] -15.9% | [6] 18.6%

CCCCCCc1cc(-c2cc(CCCCCC)nc(N)n2)nc(N)n1
inactive: [1] -4.25% | [2] 7.05% | [3] 0% | [4] 4.55% | [5] -9.1% | [6] 16.4%

O=C1Nc2ccccc2C1(N1CCCCC1)N1CCCCC1
inactive: [1] 35.9% | [2] 21.9% | [3] 18.5% | [4] 7.9% | [5] 33.6% | [6] 26.6%

CCCCCC(O)(CCCC)CCCCC
inactive: [1] -10.7% | [2] -1.65% | [3] 1.85% | [4] 19.9% | [5] 1.75% | [6] 15.9%

Cn1c(=O)c(Cl)c(N=[N+]=[N-])c2ccccc21
inactive: [1] 45.1% | [2] 37.4% | [3] 44% | [4] 51% | [5] 22% | [6] 30.2%

COc1ccccc1Nc1nc(N)nc(N)c1N=O
inactive: [1] 11.4% | [2] -36.1% | [3] -16.2% | [4] -27.7% | [5] -34.6% | [6] -56.1%

CC(CO)CCNc1ncnc2c1ncn2CCC(=O)O (centres undefined)
inactive: [1] -8.7% | [2] 6% | [3] -29.9% | [4] -23.5% | [5] 17.2% | [6] -0.95%
